# Compound activity: PubChem, several laboratories
# Compounds with a hit are over-represented: about 0.94% of the library has one in this group of screens.
# MazF activator – activators of E. coli MazEF toxin-antitoxin RNase; FAM/BHQ RNA-DNA oligo cleavage fluorescence, 5 h; AID 504720; 350,000 compounds, 0.32% hits; activation, % at 20 µM; P0AE70; in the data active = activation above about 50%
# Target sequence (P0AE70 whole entry, looked up): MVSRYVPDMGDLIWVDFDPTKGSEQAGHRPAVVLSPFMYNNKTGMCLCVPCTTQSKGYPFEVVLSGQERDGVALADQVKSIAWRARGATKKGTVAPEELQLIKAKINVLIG
# Mtb hypoxia inh – reduces hypoxia-regulated biosensor signal in M. tuberculosis; M. tuberculosis hypoxia-regulated fluorescent reporter, fluorescence; fluorescence inhibition, % (test concentration not listed); 300,000 compounds, 0.1% hits; in the data active = fluorescence inhibition mostly above about 23%, no sharp cut-off; inactive = mostly below about 17%
# Vc quorum ag-1 – inducers of Vibrio cholerae quorum light production without autoinducers; 350,000 compounds, 0.16% hits; V. cholerae BH1578 lux reporter, luminescence, 6 h; activation, % at 18.7 µM; AID 588436; in the data active = activation mostly above about 9.7%, no sharp cut-off
# PriA SSB inh – blocks PriA binding to SSB C-terminal tail; AlphaScreen SSBct-PriA binding, biotinylated peptide; AID 1272365; 430,000 compounds, 0.6% hits; inhibition, % at 33 µM; in the data active = inhibition mostly above about 37%, no sharp cut-off; inactive = mostly below about 20%
# Vc quorum ag-2 – induces V. cholerae light production without autoinducers. shares compounds with Vc quorum ag-1. V. cholerae BH1578 lux reporter, luminescence, 6 h. activation, % at 50 µM. 620 tested, under 10 active; call rule not given here
# HeLa tox – cytotoxicity in HeLa cells at 24 hours; shares compounds with Vc quorum ag-1; HeLa viability, CellTiter-Glo ATP luminescence; activity change, negative = cytotoxicity, % at 35 µM; 25 tested, under 10 active; AID 624140;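 active = signal drop with fitted half-maximal concentration at or below twice the highest valid dose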
# Hits are given with their value; 0 = inactive; - = no result shown; + = active, no number.
SMILES,MazF activator,Mtb hypoxia inh,Vc quorum ag-1,PriA SSB inh,Vc quorum ag-2,others
O=C(O)c1cccc(-n2cccc2C=C2C(=O)c3ccccc3C2=O)c1,0,0,0,0,-,
CC(C)(C)c1ccc2c(c1)OC(C(=O)N/N=C/c1ccc(-c3cccc(C(=O)O)c3)o1)CO2 (stereo not drawn),-,-,-,0,-,
Clc1ccc(-c2cnc(Oc3ccccc3)nc2)cc1,0,-,0,0,-,
Cc1ccc(-c2ccc(=O)n(CCCNC(=O)Nc3cccc(F)c3)n2)cc1,-,-,-,0,-,
COc1ccccc1NC(=O)c1nn(-c2ccc(Cl)cc2)ccc1=O,0,-,25.0,0,0,
COc1c(C)cccc1C(=O)Nc1ccc(OCC(=O)N2CCOCC2)cc1C,0,0,0,0,0,
Cn1c(C(=O)NC2CCCCC2)cc2c(=O)n(C)c3ccccc3c21,0,0,245.3,0,0,
CNC(=O)c1cc2cc(OC)ccc2n1CCN(C)C,0,-,0,0,-,
COCc1[nH]nc2c1C1(CCC3(CC1)OCCO3)C(C#N)=C(N)O2,0,0,16.7,0,0,
O=C(NCCCn1ccc2cccnc21)c1ccc(OC(F)(F)F)cc1,-,-,-,0,-,
O=C(COC(=O)C1CCN(c2ccc(C(F)(F)F)cn2)CC1)NC1CCCCC1,0,0,0,0,0,
CN(C(=O)Cn1cc(C(F)(F)F)cc(Cl)c1=O)C1CCS(=O)(=O)C1 (stereo not drawn),0,0,0,0,0,
Cc1cc2oc(=O)cc(-c3ccccc3)c2c(C)c1-c1ccc(C#N)cc1,0,-,0,0,0,
COc1ccc(Cl)cc1C(=O)NCC(c1ccsc1)N1CCN(C)CC1 (stereo not drawn),-,-,-,0,-,
FC(F)Oc1ccccc1NC(=S)NCc1ccco1,0,0,0,0,0,
Clc1ccc(-c2cc(COc3ccc4ccccc4c3)no2)cc1,0,0,0,0,0,
Cc1cccc(CCNc2nc3ccc(C)cc3n3cnnc23)c1,0,0,0,0,-,
O=C(CN1CCN(c2ccc(F)cc2)CC1)Nc1cc(C(F)(F)F)ccc1Cl,0,-,25.0,0,0,
O=C(Cc1ccc(-c2ccccc2)cc1)NC1CCCC1,0,0,-,0,-,HeLa tox=0
C=CCn1c(SCC(=O)NC2CCCCC2)nc2scc(-c3ccc(F)cc3)c2c1=O,-,-,-,0,-,
Cc1nc2sccn2c(=O)c1NC(=O)c1ccc(S(=O)(=O)N2CCCC2)cc1,-,-,-,0,-,
O=S(=O)(Nc1ccc(-c2ccc3nncn3n2)cc1)c1ccc(Cl)s1,0,0,160.2,0,0,
COc1ccccc1N1C(=O)S/C(=C\c2ccc(C)s2)C1=O,0,0,0,0,-,
COc1cccc(OCC(=O)NC2CCCCC2)c1,0,-,36.9,0,0,
CCOC(=O)c1c(-c2ccccc2)oc2ccc(NS(=O)(=O)c3ccc(Br)cc3)cc12,-,-,-,0,-,
SMILES,MazF activator,Mtb hypoxia inh,Vc quorum ag-1,PriA SSB inh,Vc quorum ag-2,others
COc1ccccc1CNC(=O)COC(=O)c1n[nH]c2ccccc12,0,0,0,0,0,
Cc1cccc(NC(=O)CS(=O)(=O)c2cn(C)c3ccccc23)c1C,0,0,16.7,0,0,
COc1cc2ccccc2cc1C(=O)N(CCN(C)C)c1nc2c(F)cc(F)cc2s1,0,0,0,0,-,
COc1ccc(CCNS(=O)(=O)c2ccc3c(c2)CCCC3)cc1OC,0,0,0,0,-,
O=C(Nc1ccccc1)N1CC=C(c2ccc(F)cc2)CC1,0,-,0,0,-,
CSc1nc2ccc3nc(N)sc3c2s1,-,-,-,0,-,
COc1ccc(S(=O)(=O)Nc2ccc(N3CCOCC3)cc2)cc1,0,0,0,0,-,
O=C(Nc1ccc2c(c1)OCO2)c1ccc(N2CCC(Cc3ccccc3)CC2)nn1,-,-,-,0,-,
CCCS(=O)(=O)N1CCC(C(=O)N2CCN(C(=O)OCC)CC2)CC1,0,0,15.0,0,0,
COC(=O)C(C)N(c1ccc(C)cc1)S(=O)(=O)c1c(C)[nH]c(=O)[nH]c1=O (stereo not drawn),0,0,110.7,0,0,
CCn1c(SCC(=O)Nc2ccc3c(c2)OCCO3)nnc1-c1cccn(C)c1=O,-,-,-,0,-,
CCc1cc(C(=O)N2CCN(C(=O)c3ccccc3)CC2)sc1C,0,0,0,0,0,
COc1ccc(Cc2nnc(NC(=O)C3CC(=O)N(c4ccccc4C)C3)s2)cc1OC (stereo not drawn),0,0,0,0,0,
CCCCCc1c(C)nc(N2CCc3ccccc3C2)[nH]c1=O,0,0,25.0,0,0,
Cn1c(=O)c2c(nc(SCCN3CCOCC3)n2Cc2cccc3ccccc23)n(C)c1=O,0,0,0,0,0,
CCNC(=O)OCc1cn(-c2ccccc2)nn1,0,0,+,0,0,
Cc1cc[n+](-c2[nH]c(=O)sc2C=NN=C([O-])CCn2c3ccccc3c3ccccc32)cc1,-,-,-,0,-,
Cc1cccc(N2CCN(C(=O)Cn3cccc3C(=O)c3ccccc3)CC2)c1C,0,0,0,0,0,
O=C(Nc1ccn(CCCNCc2ccc3c(c2)OCO3)c(=O)n1)OCc1ccccc1,0,-,0,0,-,
Cc1cc(C(=O)CSc2nnc(-c3ccco3)o2)c(C)n1CC1COc2ccccc2O1 (stereo not drawn),0,0,0,0,0,
C=CCn1c(-c2cc(OC)cc(OC)c2)n[nH]c1=S,0,-,22.2,0,0,
CCn1nnnc1NCc1ccc(N2CCCC2)cc1,0,-,-,0,0,HeLa tox=0
Cc1cc(COc2ccccc2O)on1,0,0,0,0,0,
COc1ccc(-n2c(SCc3nnc(-c4ccccc4)o3)nnc2-c2ccccc2)cc1,0,0,-,0,-,
c1cnn(-c2ccc(N3CCNCC3)nn2)c1,-,-,-,0,-,
SMILES,MazF activator,Mtb hypoxia inh,Vc quorum ag-1,PriA SSB inh,Vc quorum ag-2,others
CCOC(=O)c1nnn(-c2nonc2N)c1CN1CCc2ccccc2C1,0,0,0,0,0,
O=C(Nc1cccc(-c2ccn[nH]2)c1)c1ccc(N2CCC(Cc3ccccc3)CC2)nn1,-,-,-,0,-,
Cc1ccc(F)cc1S(=O)(=O)NCc1nccc(N2CCOCC2)n1,-,-,-,0,-,
CSc1cccc2sc(NC(=O)C3CCN(S(C)(=O)=O)CC3)nc12,-,-,-,0,-,
CCc1nnc(NC(=O)C2CC(=O)N(c3ccc(C)cc3)C2)s1 (stereo not drawn),0,0,0,0,0,
CC1(C)C2CCC1(CS(=O)(=O)N1CCN=C1c1ccccc1)C(=O)C2 (stereo not drawn),-,-,-,0,-,
COC(=O)c1ccc(-c2nc3cc(Cl)c(N)cc3s2)cc1,0,-,25.0,0,0,
Cc1cccc(N(CC(N)=O)C2SC(=O)N(c3ccccc3)C2=O)c1 (stereo not drawn),0,-,25.0,0,0,
CCCCN1C(=O)C(O)(CC(=O)c2ccccn2)c2ccccc21 (stereo not drawn),0,0,44.4,0,0,
CCn1nnnc1NCc1ccc(SC)cc1,0,0,-,0,0,
COc1cccc2sc(NC(=O)C3CCN(S(C)(=O)=O)CC3)nc12,-,-,-,0,-,
CCCCCc1cc(=O)oc2c(C(CCN3CCCC(C)C3)c3cc(OC)c(OC)c(OC)c3)c(OC)cc(OC)c12 (stereo not drawn),0,0,0,0,-,
COC(=O)C1CCN(C(=O)CN(C)Cc2ccc(C(C)(C)C)cc2)CC1,0,0,40.9,0,0,
